Inconclusive results are not listed. Active and inactive are the calls of the source. Calls follow the shape of the dose curve; as a rule, active = well fitted inhibition curve with a large enough effect; inconclusive = small, poorly fitted or top-dose-only effect; inactive = flat fitted curve, though single readings scatter.

Data on 35 molecules can be found in PubChem BioAssay (NCATS).

Holding throughout (experiment): qHTS profiling for inhibitors of Plasmodium falciparum proliferation (AID 504749); also: nearly all actives have a fitted effect of over 60% in size
What all share (details): P. falciparum in erythrocytes, SYBR Green DNA, 72 h; series mostly up to 28.7 µM
A general note: Quantitative high-throughput screening tests each substance at several concentrations.

One assay concerns PC15. In short, it runs like this: (§1)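 Parasite proliferation within erythrocytes, 72 h exposure. Endpoint: SYBR Green I fluorescence after overnight lysis at room temperature. Controls: 0.29 uM artemisinin, DMSO.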
The test system of another assay is PC26. In short, it runs like this: as §1
The subject of a further assay is PC49. A digest of the protocol:
as §1

A further assay relates to SC27B. In short, it runs like this: as §1
A further assay relates to TAB109. A digest of the protocol: as §1
The next assay concerns P93_24. In short, it runs like this: as §1
The next assay deals with P94_40. In short, it runs like this:
as §1

The next assay deals with TAB113. A digest of the protocol:
as §1

The next assay concerns PAD. A digest of the protocol: as §1
Another assay concerns N140. In short, it runs like this:
as §1
Potency is read from the fitted curve at half-maximal effect.

On to `CC(=O)OCC(=O)[C@@]1(OC(C)=O)[C@@H](C)C[C@H]2[C@@H]3C[C@H](F)C4=CC(=O)C=C[C@]4(C)[C@@]3(F)[C@@H](O)C[C@@]21C`, for which the Potency entry in the assay on PC15, in the assay with PC26, in the assay with PC49, in the assay on SC27B and with TAB109 was “inactive” each time.

With `CCN(CC)CCOc1ccc(C(O)(Cc2ccc(Cl)cc2)c2ccc(C)cc2)cc1` (stereo not given), in the assay with P93_24, the Potency was 8.91 µM (active).

On to `CCOC(=O)/C=C(C)/C=C/C=C(C)/C=C/c1c(C)cc(OC)c(C)c1C`, for which the figures for the Potency in the assay on P94_40 and in the assay with TAB113 were 8.91 µM (active) and 3.55 µM (active), respectively. The Potency result in the assay with PC15 and in the assay on PC49 was “inactive” each time.

For the molecule `Cc1ccc(O)c2ncccc12`, the Potency entry in the assay on P93_24, with PAD, with PC15, in the assay on PC26, in the assay on PC49 and with SC27B was “inactive” in each case.

On to `CC[N+](CC)(CCNC(=O)C(=O)NCC[N+](CC)(CC)Cc1ccccc1Cl)Cc1ccccc1Cl`, for which the Potency in the assay on P93_24 is 0.794 µM (active); in the assay with P94_40, 0.316 µM (active); in the assay with PAD, 2.82 µM (active); in the assay with PC49, 5.01 µM (active); in the assay with SC27B it was 3.98 µM (active); in the assay on TAB109 it was 1.41 µM (active). Moreover, the Potency with TAB113 is 3.16 µM (active).

Take `CCCOC(C(=O)OC1CCN(C)CC1)(c1ccccc1)c1ccccc1`: the Potency result in the assay on PAD and in the assay with PC49 was “inactive” each time.

With `C[C@@H]1C[C@H]2[C@@H]3CCC4=CC(=O)C=C[C@]4(C)[C@@]3(F)[C@@H](O)C[C@]2(C)[C@H]1C(=O)CO`, the Potency result with P94_40, with PC15, in the assay on PC49, with SC27B, with TAB109 and in the assay on TAB113 was “inactive” each time.

Consider `C=C(CC)C(=O)c1ccc(OCC(=O)O)c(Cl)c1Cl`, for which the Potency with TAB113 is 14.1 µM (active).

Turning to `Oc1c(I)cc(Cl)c2cccnc12`, the Potency result in the assay on P93_24, with PC15, with PC26 and in the assay on PC49 was “inactive” in each case. For the same molecule, the Potency in the assay on P94_40 and in the assay on TAB109 was 12.6 µM (active) throughout.

`CN1CCN(CCCN2c3ccccc3Sc3ccc(S(=O)(=O)N(C)C)cc32)CC1`: the Potency was 3.16 µM (active) with P93_24, 3.16 µM (active) with P94_40 and 3.98 µM (active) in the assay on PAD.

Regarding `O=C(CCCN1CCC(O)(c2ccc(Br)cc2)CC1)c1ccc(F)cc1`, the Potency was 0.398 µM (active) in the assay on PC49 and 3.16 µM (active) with TAB109. Also, in the assay on SC27B, the Potency result is “inactive”.

As for `Oc1ccc(O)cc1`, the Potency entry in the assay on PAD, in the assay on PC15, in the assay on PC49, with SC27B and with TAB109 was “inactive” in each case.

Turning to `CCCCCCCCCCOCC(O)CN` (stereo not given), the Potency entry with TAB113 was “inactive”.

In the case of `C[C@@H](CN(C)C)CN1c2ccccc2Sc2ccccc21`, the Potency entry in the assay with P93_24, in the assay with PAD, in the assay with PC15, with PC49, with SC27B and with TAB109 was “inactive” each time. Also, the Potency result in the assay on TAB113 was “inactive”.

As for `CN1CCN(C(c2ccccc2)c2ccccc2)CC1`, the Potency result in the assay on PAD, in the assay with PC15, in the assay with PC49, in the assay with SC27B, in the assay on TAB109 and with TAB113 was “inactive” each time.

For the molecule `CNCCC(Oc1ccccc1C)c1ccccc1` (stereo not given), the Potency result in the assay on P94_40, in the assay on PAD, with SC27B, with TAB109 and in the assay with TAB113 was “inactive” in each case.

As to `CCCCCCCCCCCCCCCC[N+](C)(C)CCN(Cc1ccc(OC)cc1)c1ncccn1`, the Potency result with P94_40, with PAD, in the assay with PC26 and with PC49 was “inactive” throughout.

Take `Cc1ccc(C(=O)C(C)CN2CCCCC2)cc1` (stereo not given): the Potency result in the assay with PC49 and in the assay on SC27B was “inactive” each time.

On to `COc1cc2c(cc1OC)C(C(C(=O)N(CCc1ccc(OC)c(OC)c1OC)CCc1ccc(OC)c(OC)c1OC)c1ccccc1)=NCC2` (stereo not given), for which the Potency is 2.24 µM (active) in the assay with P93_24; 2.51 µM (active) in the assay on P94_40; 1 µM (active) in the assay with PAD; 2.51 µM (active) in the assay with PC15; 4.78 µM (active) in the assay on PC26; 1 µM (active) in the assay with PC49. In addition, the Potency is 2.24 µM (active) in the assay on SC27B, 3.16 µM (active) in the assay with TAB109 and 2.82 µM (active) with TAB113.

With `CN(C(=O)CN(CCO)CC(=O)N(C)C(C)(C)Cc1ccccc1)C(C)(C)Cc1ccccc1`, the Potency entry with P93_24, in the assay on P94_40, with PAD, in the assay with PC15, in the assay on PC26 and in the assay on PC49 was “inactive” throughout. For the same molecule, the Potency result in the assay with SC27B, in the assay with TAB109 and in the assay on TAB113 was “inactive” each time.

For the molecule `CC(C)N=C(N)/N=C(\N)Nc1ccc(Cl)cc1`, the results for the Potency in the assay on PC15 and in the assay with PC26 were 0.708 µM (active) and 1.61 µM (active), respectively. Moreover, in the assay on TAB113, the Potency result is “inactive”.

In the case of `CO/N=C1\CN(c2nc3c(cc2F)c(=O)c(C(=O)O)cn3C2CC2)CC1CN` (stereo not given), the results for the Potency in the assay with P93_24 and in the assay on TAB109 were 8.91 µM (active) and 5.01 µM (active), respectively. Moreover, in the assay with PC49, the Potency result is “inactive”.

On to `O=c1c(-c2ccccc2)c1-c1ccccc1`, for which the Potency in the assay on N140 is 11.2 µM (active); in the assay with PC26, 12 µM (active); in the assay with SC27B, 11.2 µM (active).

`Clc1ccc2c(c1)CCc1cccnc1C2=C1CCNCC1`: in the assay on PC26, the Potency was 13.5 µM (active). Besides, the Potency entry in the assay with SC27B was “inactive”.

As for `CN(C)CCOc1ccccc1Cc1ccccc1`, the Potency is 4.47 µM (active) in the assay on N140, 2.51 µM (active) in the assay with PC49 and 3.16 µM (active) with TAB109.

Consider `O=C1OC(c2ccc(O)cc2)(c2ccc(O)cc2)c2ccccc21`, for which the Potency entry in the assay on P94_40, with PAD, with PC15, with PC26, with PC49 and with SC27B was “inactive” in each case. For the same molecule, the Potency entry in the assay with TAB109 and in the assay on TAB113 was “inactive” in each case.

As to `O=C1OCCN1/N=C/c1ccc([N+](=O)[O-])o1`, the results for the Potency with P93_24 and in the assay with TAB109 were 11.2 µM (active) and 7.94 µM (active), respectively. The Potency entry with PC15 is “inactive”.

As to `CC(C)=CCC1C(=O)N(c2ccccc2)N(c2ccccc2)C1=O`, the Potency entry with P93_24, in the assay on PC15, in the assay with PC49 and with TAB109 was “inactive” each time.

As to `CCN(CCCc1ccccc1)CCCc1ccccc1`, the Potency entry in the assay on PAD, in the assay on PC15, in the assay with PC26, in the assay on PC49 and in the assay with SC27B was “inactive” throughout.

Consider `OC(CCN1CCCCC1)(c1ccccc1)c1ccccc1`, for which the Potency in the assay on P94_40 is 10 µM (active); in the assay with TAB113, 8.91 µM (active).

With `CN=C(NC#N)Nc1ccc(C2=NNC(=O)CC2C)cc1` (stereo not given), in the assay with PC26, the Potency result was “inactive”.

In the case of `COC(=O)[C@H]1[C@H]2C[C@H]3c4[nH]c5ccccc5c4CCN3C[C@H]2CC[C@@H]1O`, the Potency entry in the assay on PC26 was “inactive”.

On to `O=C(N/N=C/c1ccccc1O)c1ccncc1`, for which the Potency was 10 µM (active) in the assay with P93_24, 10 µM (active) in the assay with P94_40 and 12.6 µM (active) with TAB109. The Potency result with PC15 and in the assay on PC49 was “inactive” each time.

As to `c1ccc(CNCCNCc2ccccc2)cc1`, in the assay with PC49, the Potency is 3.55 µM (active).

`Oc1c(I)cc(I)c2cccnc12`: the Potency with P94_40 was 11.2 µM (active). The Potency entry in the assay on PC49, with SC27B and in the assay with TAB113 was “inactive” each time.
